# MRP reversal = reversal of MRP1-mediated doxorubicin resistance, primary screen, H69AR cells, doxorubicin co-treatment; H69AR cells + 2 uM doxorubicin, CellTiter-Glo, 72 h; differential viability (reversal), % at 10 µM; actives 0.04% (n = 85,000);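 active = viability drop by adding the cancer drug above about 55%, with treated viability meeting a 40% cutoff, limit read from the data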;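 also: larger differential means the compound sensitizes cells more to doxorubicin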
# IL1B cytotox = cytotoxicity in IL-1B stimulated HUVEC, primary screen, cytotoxicity control for IL-1B NFkB translocation project, imaging, Hoechst nuclear count, IL-1B stimulus; HUVEC cell count loss; cell count reduction, % at 2 µM; actives 0.41% (n = 94,000); AID 845, 2007;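 active = cell count reduction more than 3 SD above the screen-wide mean, cut at about 70% in these data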
# sdo1 growth = growth rescue of sdo1-depleted yeast, primary screen, S. cerevisiae, bone marrow failure model | AID 817, 2007 | z-score at 10 µM | S. cerevisiae sdo1-depleted JHY4D growth rescue, OD600 30 h; hits give high values; pdr5 snq2 efflux-pump mutant strain | actives 0.21% (n = 140,000);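 active = z-score above 3 at both the 24 hr and the 30 hr optical density reads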
# NFkB transloc inh = inhibitors of IL-1B driven NFkB p65 nuclear import, primary screen, imaging, HUVEC, IL-1B stimulus, high-content imaging; HUVEC IL-1B NFkB p65 nuclear translocation imaging; inhibition, % at 2 µM; actives 0.43% (n = 94,000); AID 796, 2007;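 active = inhibition above about 30% together with a positive call from visual inspection of the well image, limit read from the data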;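 also: nuclear over cytoplasmic p65 intensity ratio measured by imaging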
# IL1B NFkB pot = enhancers of NFkB p65 translocation in HUVEC – imaging, IL-1B stimulus, high-content imaging, primary screen; HUVEC IL-1B NFkB p65 nuclear translocation imaging; activation, % at 2 µM; actives 0.3% (n = 94,000);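 active = activation above 40%, about the mean plus 3 SD, also judged a hit on visual image review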;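 also: percent activation is computed from the nuclear over cytoplasmic p65 intensity ratio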
# MRP1 act = H69AR viability gain despite doxorubicin, primary screen, MRP-1 activator project, H69AR cells, CellTiter-Glo | AID 799, 2007 | viability rescue | actives 0.61% (n = 140,000) | viability increase, % at 10 µM;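 active = viability gain under doxorubicin at or above a set limit, the compound median plus 3 SD, cut at about 4.7% in these data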;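 also: MRP-1 overexpressing cells given doxorubicin 25 µM after compound pretreatment; 18-22 h compound pretreatment then 72 h with doxorubicin before readout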
# A number is an active result; - = inactive; . = not tested or not shown. The list is not random: actives were taken first. Their share in the collection is about 1.4%.
SMILES,MRP reversal,IL1B cytotox,sdo1 growth,NFkB transloc inh,IL1B NFkB pot,MRP1 act
COc1cc(OC)cc(C(=O)NCCC(=O)NCCc2ccc(OC)c(OC)c2)c1,.,.,-,.,.,-
CCc1ccc(N2CC(C(=O)OCC(=O)NC3CCS(=O)(=O)C3)CC2=O)cc1 (stereo not given),-,92,-,-,-,-
COc1ccc(NC(=O)c2oc3ccccc3c2NC(=O)c2ccc3c(c2)OCO3)cc1,.,-,-,-,-,8.4
CCC1=NNc2cccc3c(OC)ccc1c23,-,-,-,-,40,-
Cc1c(/C(O)=C2/C(=O)C(=O)N(CCN3CCOCC3)C2c2cccnc2)cnn1-c1ccccc1 (stereo not given),-,-,-,-,60,-
O=C(CSc1ccccc1)Nc1nnc(COc2ccc(Cl)cc2)s1,.,.,-,.,.,7.1
CCOc1ccc(OCC)c(-c2c(=O)n(OCc3ccc(C(C)(C)C)cc3)c3ccccc3[n+]2[O-])c1,.,-,-,-,-,6.6
COc1ccc2nc(C)c3cc(C)oc3c2c1,-,87,-,-,-,-
Cc1ccc(S(=O)(=O)N2CCOCC2)cc1NC(=O)COc1ncnc2ccccc12,.,.,-,.,.,-
Cc1ccccc1NC(=O)c1cc(C(=O)c2cc(Cl)ccc2O)cn(-c2ccccc2C)c1=O,.,.,-,.,.,-
Cc1ccc(Cn2ncc(Cl)c(Cl)c2=O)cc1,.,.,-,.,.,-
Cc1ccc(S(=O)(=O)Cn2nnnc2C(c2ccccn2)N2CCN(c3ccccc3)CC2)cc1 (stereo not given),.,-,-,-,-,-
O=C(c1ccco1)N1CCN=C1SCc1ccc(F)cc1,-,.,-,.,.,6.0
CCCC1S/C(=N/N=C/c2ccc(OC)cc2)N(Cc2ccc(OC)cc2)C1=O (stereo not given),-,-,-,-,-,-
COC(=O)C(O)(CC(=O)Nc1ccc(Cl)cc1F)C(F)(F)F (stereo not given),-,-,-,32,-,-
C=CCOc1c(CNc2ccc(C(=O)O)cc2)cccc1OCC,.,-,-,-,-,6.7
Cc1c(C(N)=O)sc2ncn(CC(=O)N3CCC(C)CC3)c(=O)c12,-,.,-,.,.,-
CCOC(=O)N1CCC(NC(=O)CN2C(=O)CSc3ncccc32)CC1,-,.,-,.,.,-
O=C(COC(=O)CC(c1ccccc1)c1ccccc1)NCc1ccc(Cl)cc1,.,.,-,.,.,-
Cc1oc2c(O)c(O)ccc2c(=O)c1-c1cnn(-c2ccccc2)c1,.,-,-,-,-,4.9
COCCCNC(=O)c1nc2c(nnn2Cc2cc(C)ccc2C)c(=O)[nH]1,-,93,-,-,41,-
CCCOc1ccc(CSc2ncn[nH]2)cc1,-,-,-,-,-,7.4
O=C(Cc1ccc(-n2c(=O)[nH]c3ccsc3c2=O)cc1)N1CCN(c2ccc(Cl)cc2)CC1,.,.,-,.,.,5.0
CCc1[nH]nc2c1C(c1cccnc1)C(C#N)=C(N)O2 (stereo not given),-,-,-,-,43.3,-
CCc1cc2ccccc2nc1SCC(=O)Nc1cc(OC)c(OC)cc1C(=O)O,.,.,-,.,.,-
SMILES,MRP reversal,IL1B cytotox,sdo1 growth,NFkB transloc inh,IL1B NFkB pot,MRP1 act
CCCCC1S/C(=N/N=C/c2ccc(OC)cc2)N(Cc2ccc(OC)cc2)C1=O (stereo not given),-,-,-,-,-,5.4
COc1ccc(CNC(C)C2COc3ccccc3O2)c(OC)c1 (stereo not given),-,-,-,-,-,-
O=C(Nc1ccon1)c1cc2c(s1)CCCC2,-,-,-,-,-,4.8
Cc1ccc2c(c1)N(CC(=O)Nc1ccc3c(c1)OCCO3)C(=O)CO2,-,91,-,99,-,-
COc1ccc(NC(=O)C(=O)N/N=C/c2cc(C)n(-c3cccc(Cl)c3Cl)c2C)c(OC)c1,.,-,-,-,-,5.3
Cn1c(/C=N/n2cnnc2)nc2ccccc21,-,85,-,99,-,-
CCc1cccc(CC)c1NC(=O)COC(=O)c1ccc(F)c(S(=O)(=O)N(CC)CC)c1,.,.,-,.,.,-
Cc1nc(=O)c(-c2ccccc2)c(C)n1-c1cccc(C(=O)O)c1,-,-,-,-,-,6.0
CCOCCc1nnc(NC(=O)COC)s1,-,84,-,-,-,-
CC1Cc2ccccc2N1C(=O)CSc1nnc2n1C(C)(C)Cc1ccccc1-2 (stereo not given),-,94.9,-,98.4,-,-
Cc1ccc2c(C(=O)CN3CCCCC3CCO)c(C)[nH]c2c1 (stereo not given),-,-,-,-,-,-
c1coc(C2Nc3cccc4cccc(c34)N2)c1,-,-,-,-,-,6.0
O=C(CC1SC(=O)N(c2ccccc2)C1=O)Nc1ccccc1 (stereo not given),-,-,-,-,-,6.8
Cc1ccc(O)c(/C=N/NC(=O)c2[nH]ncc2Br)c1,.,.,-,.,.,4.9
CCSc1nc(C(F)(F)F)cc(=O)n1-c1ccccc1,.,-,-,-,-,-
COc1cccc(NC(=S)N2CCC(N(C)CC3CCCO3)CC2)c1 (stereo not given),.,.,-,.,.,-
COC(=O)C(CC(C)C)NC(=O)CSc1nc(-c2ccccc2)c(C#N)c(=O)[nH]1 (stereo not given),-,-,-,-,-,11
O=C(CSc1nc2cc(Cl)ccc2o1)c1cccs1,-,.,-,.,.,-
O=C1c2cccc3c([N+](=O)[O-])ccc(c23)C(=O)N1c1ccc(Cl)cn1,.,83,-,30,-,-
Oc1ccccc1/C=N/n1cnn(Cc2ccccc2Cl)c1=S,.,.,-,.,.,-
O=C1c2ccccc2C(=O)N1CCCN1CCN(CCCN2C(=O)c3ccccc3C2=O)CC1,-,89,.,98,-,.
Cc1nc(CNS(=O)(=O)c2ccc3c(c2)OCCO3)cs1,-,-,-,-,59.4,-
CC(NCc1ccccc1)C1COc2ccccc2O1 (stereo not given),-,-,-,-,49,-
COc1cc(Cl)ccc1S(=O)(=O)n1nc(C)cc1C,-,-,-,-,-,-
O=C(O)Cn1cc(C(=O)C2CC2)c2ccccc21,-,82,-,-,-,-
Cc1cccc(S(=O)(=O)Nc2nc3ccccc3nc2NCc2ccc3c(c2)OCO3)c1,.,.,-,.,.,-
O=C(NC(=S)NC(=O)c1ccccc1F)c1ccccc1F,.,.,-,.,.,7.1
Cn1cc(Br)c(C(=O)NNC(=O)c2ccc(Cl)cc2)n1,.,.,-,.,.,6.4
